FXN GAA850 act – FXN promoter activators, primary screen, cell-based, luciferase luminescence, HEK293 lucGAA850; actives 0.56% (n = 360,000); activation, % at 6 µM; HEK293 lucGAA850 FXN promoter luciferase reporter, 24 h; percent of 10 µM SAHA response; AID 540364, 2011;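 active = activation above the average of all compounds screened plus 3 SD, cutoff fixed separately per campaign, cut at about 7.5% in these data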;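 note: 0% = DMSO wells and 100% = 10 µM SAHA wells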
DAX1 inh-1 – DAX1 (NR0B1) inhibitors on StAR promoter, primary screen, cell-based, luminescence, SF-1 (NR5A1), full-length DAX-1. HEK293T StAR-luciferase reporter, SF-1/DAX-1 repression relief. inhibition, % at 6.8 µM. actives 1.1% (n = 370,000). AID 652010, 2013;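 active = inhibition above the mean over all tested compounds plus 3 SD, cut at about 3.6% in these data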;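 note: 0% = DAX-1 cells with DMSO and 100% = cells lacking DAX-1 with DMSO; higher inhibition means more luminescence from relief of DAX-1 repression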
hcDAF12 agonist – H. contortus DAF-12 nuclear receptor activators, primary screen, cell-based, luminescence, HEK293, lit1-tk-luc reporter | HEK293 hcDAF-12 lit1-tk-luc reporter; 0% DMSO, 100% Δ7-dafachronic acid | activation, % at 6.8 µM | AID 652067, 2013 | actives 1.4% (n = 370,000);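 active = activation above the mean of all tested compounds plus 3 SD, cut at about 5.5% in these data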;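 note: 100% = response to 3 µM Δ7-dafachronic acid high control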
ssDAF12 agonist – S. stercoralis DAF-12 nuclear receptor activators, primary screen, cell-based, luminescence, HEK293, GRIP1 co-expression, lit1-tk-luc; activation, % at 6.8 µM; HEK293 ssDAF-12/GRIP1 lit1-tk-luc reporter; % of 3 µM dafachronic acid response; actives 1% (n = 370,000); Nuclear hormone receptor DAF-12 (Strongyloides stercoralis);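 active = activation above the mean over all tested compounds plus 3 SD, cut at about 0.9% in these data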;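 note: 0% = DMSO-only wells and 100% = 3 µM delta7-dafachronic acid wells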
hgDAF-12 ag – H. glycines DAF-12 receptor agonists, primary screen, cell-based, luminescence, HEK293, GAL4 fusion, UAS-luciferase; Nuclear hormone receptor DAF-12 (Heterodera glycines), GAL4 fusion; actives 1.8% (n = 370,000); activation, % at 6.8 µM; HEK293 GAL4-hgDAF12 UAS-luciferase reporter, agonist luminescence; normalized to butyrate control;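 active = activation above a cutoff set at the mean of all screened compounds plus 3 SD, cut at about 10% in these data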;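 note: 0% = DMSO wells and 100% = sodium butyrate wells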
DAX1 inh-2 – DAX1 (NR0B1) inhibitors, primary screen, cell-based, HEK293, Gal4-DAX1, luciferase luminescence | HEK293 Gal4-DAX1 luciferase reporter | actives 0.99% (n = 340,000) | inhibition, % at 6.75 µM | Nuclear receptor subfamily 0 group B member 1 (Homo sapiens), P51843;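 active = inhibition above the mean over all tested compounds plus 3 SD, cut at about 4.2% in these data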;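 note: 0% = DAX1-transfected cells with DMSO and 100% = empty-vector control cells with DMSO; inhibition shows as a rise in luminescence from relieved DAX1 repression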
Target sequence (P51843 207-470 limits assumed): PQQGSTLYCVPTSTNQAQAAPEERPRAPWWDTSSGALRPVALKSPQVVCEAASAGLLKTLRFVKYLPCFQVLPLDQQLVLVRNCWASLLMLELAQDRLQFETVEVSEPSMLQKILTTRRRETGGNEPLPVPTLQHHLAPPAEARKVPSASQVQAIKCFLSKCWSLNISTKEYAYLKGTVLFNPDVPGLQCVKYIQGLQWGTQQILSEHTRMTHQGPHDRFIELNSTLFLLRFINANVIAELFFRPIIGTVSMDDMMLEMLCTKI
* = called active by the depositor; . = not tested or not shown. Shown are actives, neighbours in structure and some others; about 4.5% of the full set was active somewhere.

SMILES | FXN GAA850 act | DAX1 inh-1 | hcDAF12 agonist | ssDAF12 agonist | hgDAF-12 ag | DAX1 inh-2
CCn1c2ccccc2c2cc(C=NNC(=O)c3cc(-c4ccc(OC)cc4)n[nH]3)ccc21 | . | -1.5 | -2.6 | -1.5 | -0.4 | .
CC1=NN(c2nc(-c3ccc(C)cc3)cs2)C(=O)C1N=Nc1cccc(O)c1 (stereo not drawn) | 0.8 | 0.5 | -0.6 | -0.6 | -2.5 | -0.8
Cc1scc(C(=O)N/N=C/c2ccc(OC(C)C)cc2)c1C | 3.8 | -0.1 | 0.9 | -0.2 | 5.4 | 2.2
COc1ccc(S[C@]2(C(=O)N3CCOCC3)CC(=O)N(C(=O)/C=C/c3ccccc3)[C@@H]2c2ccc(OC)cc2)cc1 | . | -3.0 | -3.2 | -1.2 | 2.1 | .
N#Cc1ccc(NC(=O)OC2CCC23CCC(c2ccccc2)CC3)cc1 (stereo not drawn) | . | -2.1 | -0.1 | -1.3 | 0.5 | .
O=C(c1cccc(Br)c1)N1CCC(Oc2cccnc2)CC1 | . | -0.2 | -3.1 | -1.1 | 2.5 | .
Cc1ccc2nc(-c3ccc(NC(=O)Cc4cccs4)cc3)[nH]c2c1 | 2.4 | 2.6 | 1.3 | -0.3 | 9.9 | 2.9
CCCNc1ncnc2nc[nH]c12 | -0.4 | 1.1 | 2.1 | -0.8 | 0.5 | -0.6
Cc1ccc(OC(=O)COc2ccccc2C)c(-n2nc3ccccc3n2)c1 | 6.4 | 3.1 | 6.2* | -0.2 | 9.6 | 1.4
COc1ccc2nc(/N=C/c3c(C)[nH]n(-c4ccc(C)cc4)c3=O)sc2c1 | 3.5 | 1.7 | 5.6* | 0.1 | 5.4 | 0.0
Cc1ccccc1CNC(=O)C1C2C=CC3(CN(Cc4ccccc4)C(=O)C13)O2 (stereo not drawn) | . | 0.4 | 1.4 | -1.4 | 1.3 | .
C/C(=N\NC(=O)c1ccc(C)cc1C)c1ccc2c(c1)OCO2 | 3.0 | 0.8 | 1.6 | 1.3* | 7.3 | 1.5
O=C(OC12CCCN(C1)/C(=C/c1ccccc1)C2)c1ccccc1 (stereo not drawn) | . | 0.0 | -2.8 | -1.1 | 0.7 | .
CC1=NN(c2nc(-c3ccc(C)cc3)cs2)C(=O)C1N=Nc1ccccc1O (stereo not drawn) | 1.5 | -0.2 | 1.8 | 0.9* | 1.0 | .
O=C(Nc1nccs1)c1ccc2nccnc2c1 | 0.9 | 0.5 | 0.8 | -1.4 | 9.5 | 4.6*
CCN(CCn1cccn1)C(=O)C1CCC(=O)N(CCc2cccc(F)c2)C1 (stereo not drawn) | 0.1 | -0.4 | -0.5 | -0.8 | -2.2 | 0.4
CCSc1ccccc1C(=O)Nc1cccnc1 | 1.7 | 0.7 | -1.1 | -0.7 | 2.9 | 4.7*
COC(=O)[C@]12C[C@H](CC(=O)N3CCOCC3)C(=O)N(Cc3ccco3)C1=C[C@H](C1CCCC1)O[C@@H]2C | . | -0.1 | -2.2 | -0.6 | -1.5 | .
CCn1c(=O)cc(N2CCN(c3cccc(C(F)(F)F)c3)CC2)[nH]c1=O | . | . | -1.0 | -0.9 | 8.5 | .
COc1ccc(Nc2cc(C)c3ccccc3n2)cc1 | 2.5 | 1.5 | -0.8 | -0.8 | 11.3* | 0.5
CC1C/C(=N/NC(=O)c2cccc(F)c2)c2ccc(O)cc2C1 (stereo not drawn) | 2.6 | 0.2 | 2.6 | -1.4 | 12.8* | 1.6
Cn1c(C2CC(=O)N(Cc3ccccc3)C2)nc2ccccc21 (stereo not drawn) | -0.1 | -0.3 | -1.5 | 1.1* | 1.4 | 2.0
Cc1c(C(=O)Nc2nccs2)oc2ccc(F)cc12 | 4.5 | 2.0 | 6.3* | 1.6* | 8.9 | 2.3
Cc1ccc2oc(C(=O)NC3CCS(=O)(=O)C3)c(C)c2c1 (stereo not drawn) | 2.5 | 1.7 | -0.5 | -0.3 | 1.1 | 1.2
S=c1[nH]nc(-c2n[nH]c3c2CCC3)n1N=Cc1ccc(Br)s1 | . | -0.4 | -0.7 | -1.5 | -3.0 | .
SMILES | FXN GAA850 act | DAX1 inh-1 | hcDAF12 agonist | ssDAF12 agonist | hgDAF-12 ag | DAX1 inh-2
O=C(NCCc1c[nH]c2ccccc12)OCc1cn(Cc2cccc(C(F)(F)F)c2)nn1 | . | 1.2 | -3.1 | -1.1 | -4.0 | .
CC(C)n1nnnc1C1(C)CSCC(=O)N1Cc1cccc(F)c1 (stereo not drawn) | . | 0.0 | 1.9 | -0.6 | 0.3 | .
COc1ccc(/C=C2\SC(=S)N(CCCC(=O)Nc3ccccc3C(=O)O)C2=O)cc1OC | -0.6 | -0.1 | 6.3* | -1.2 | -0.1 | 1.0
CN(CC(=O)Nc1ccc(F)cc1)C(=O)CSc1nncs1 | -1.1 | 3.9* | 0.0 | -0.6 | 1.6 | 1.5
CNC12CCc3cc(OC)c(OC)c(c31)-c1cc3c(cc1C2)OCO3 (stereo not drawn) | . | -1.3 | 0.6 | -0.9 | -1.7 | .
O=[N+]([O-])c1ccc(Nc2nc(N3CCOCC3)nc(N3CCOCC3)n2)cc1 | 1.3 | -0.2 | 0.1 | 1.1* | 0.1 | -0.3
CC1(C)CC(=O)c2sc(NC(=O)c3ccco3)nc2C1 | 2.9 | 2.4 | 4.8 | -0.1 | 11.9* | -0.4
CC(C)[C@@H]1Cc2[nH]n(C)c(=O)c2[C@H](c2ccc(F)cc2)O1 | . | 4.1* | 3.2 | -0.4 | -2.5 | .
O=C(O)CCSc1nnc(-c2ccc3c(c2)OCO3)o1 | -8.3 | -0.9 | -5.0 | -2.3 | -9.4 | -4.1
Nc1nc(SCC(=O)OCc2ccccc2)[nH]c(=O)c1NC(=O)c1ccco1 | 0.2 | 0.2 | -0.8 | -1.3 | -2.2 | 0.3
COc1ccc(Br)cc1S(=O)(=O)NCCN1CCOCC1 | 0.3 | 1.1 | -1.4 | -1.3 | 3.5 | 4.5*
O=C(Nc1ccc2c(c1)Cc1ccccc1-2)NC1CCCCN(Cc2cccc(Cl)c2)C1=O (stereo not drawn) | . | 0.7 | -1.3 | -0.9 | 8.1 | .
CCOC(=O)N1CCN(C(=O)COc2cc(=O)n(C)c3ccccc23)CC1 | -1.0 | -0.3 | -0.6 | -1.6 | -0.4 | 0.1
O=C(CC12CC3CC(CC(C3)C1)C2)NC(=S)N1CCCCC1 | 3.7 | 0.1 | -1.4 | 1.2* | 0.4 | 0.9
COC(=O)c1sc(-c2ccc(Cl)cc2)cc1NC(=O)c1ccccc1C(=O)O | 2.6 | 0.5 | 0.3 | -1.1 | 1.9 | 3.4
COc1ccc(-c2c(NC(=O)c3ccco3)n(-c3ccccc3)nc(C)c2=O)cc1 | -1.1 | 0.9 | 0.7 | -1.5 | -1.3 | 4.8*
Cc1nc(-c2ccc(NC(=O)c3ccccc3Br)cc2)cs1 | 3.4 | 2.8 | -0.6 | 0.5 | 20.6* | 0.7
O=[N+]([O-])c1cncc2[nH]cnc12 | . | 1.9 | -1.2 | -1.9 | 3.4 | .
O=[N+]([O-])c1ccccc1OCCOc1ccccc1[N+](=O)[O-] | 6.0 | 0.4 | 4.9 | -0.2 | 3.6 | 3.8
CCCCNC(=O)C[C@H]1C[C@@]2(C(=O)OC)C(=C[C@H](C(C)(C)C)O[C@@H]2C)N(CCc2ccc(OC)c(OC)c2)C1=O | . | 0.2 | -1.1 | -1.4 | -0.6 | .
Cc1c2c(nc3c(C(=O)NC4CC4)cnn13)CCCC2 | 4.3 | 0.6 | -0.2 | -0.6 | 4.8 | 0.5
Cc1csc(NC(=O)c2cccn2C)n1 | 2.9 | 3.4 | 4.6 | -0.2 | 12.2* | 2.3

Bioassay records (PubChem)
